The record followed here is PubChem BioAssay AID504941 (Broad Institute, 2011).

Among all 1,200 compounds or so, about 170 (14%) were called active. No rule for the calls is given here. These entries were drawn from the full list. Potency and affinity values are given separately.

The nature of the experiment: E. coli Tat export inhibitors, dose response, cherry-pick, set 2, plate reader (AID 504941). The note with it: E. coli Tat transport reporter; series mostly up to 38 µM; activity change, negative = inhibition: at the top concentration.
Regarding `CC(C)(CO)[C@@H](O)C(=O)NCCC(=O)O`, the “activity change, negative = inhibition” value is -1.7% (inactive).

For `COc1ccc(-c2nc(C#N)c(NCC3CCCO3)o2)cc1OC` (configuration not stated), the “activity change, negative = inhibition” value is -5.51% (inactive).

As to `CCNc1nc(OC)nc(Oc2ccc(=O)n(-c3ccccc3)n2)n1`, the “activity change, negative = inhibition” value was -15.9% (inactive).

On to `CCCCN(CCCC)C(=O)c1cn(CC)c2cc(N3CCN(C)CC3)c(F)cc2c1=O`, for which the “activity change, negative = inhibition” value is 282% (inactive).

As for `CC(=O)Nc1cccc(-c2csc(Nc3cc(C)ccn3)n2)c1`, the “activity change, negative = inhibition” value was -1.58% (inactive).

For the molecule `CC(C)(C)CC(=O)Nc1ccc(Nc2ccccc2)cc1`, the “activity change, negative = inhibition” value was 2.82% (inactive).

Take `Nc1ccc(S(=O)(=O)N2CCCc3ccccc32)cc1`: the “activity change, negative = inhibition” value was 12.9% (inactive).

For `NC(=O)c1c(NC(=O)C(=O)N2CCOCC2)sc2c1CCC2`, the “activity change, negative = inhibition” value was -18.1% (inactive).

Turning to `NC(=O)NC(=O)CSc1nc2sc(-c3ccccc3)cc2c(=O)n1-c1ccccc1`, the “activity change, negative = inhibition” value is -2.99% (inactive).

On to `CCn1c(CCn2c3ccccc3c3ccccc32)n[nH]c1=S`, for which the “activity change, negative = inhibition” value is 11.1% (inactive).

As for `CCc1ccc(NC(=O)Nc2cc(C(=O)NCC3CCCO3)ccc2N2CC3CC(C2)c2cccc(=O)n2C3)cc1` (configuration not stated), the “activity change, negative = inhibition” value is -5.94% (inactive).

Take `CCCN=C1N(CC)C[C@@H]2[C@@H]3C(=O)N(C)C(=O)[C@@H]3[C@](Cc3ccccc3)(C(=O)OC)N12`: the “activity change, negative = inhibition” value is -26.9% (inactive).

For `CC(NC(=O)Nc1nccs1)(C(F)(F)F)C(F)(F)F`, the “activity change, negative = inhibition” value was 22.2% (inactive).

On to `COc1ccc(C2C(C#N)=C(N)Oc3c2sc2nc(C)cc(C)c32)cc1` (configuration not stated), for which the “activity change, negative = inhibition” value was 5.99% (inactive).

On to `COc1cc2c(cc1NC(=O)COC(=O)[C@@H](NC(=O)c1ccccc1)C(C)C)oc1ccccc12`, for which the “activity change, negative = inhibition” value was -4.47% (inactive).

Regarding `Cc1cccc2c1cnn2C(=O)CCC(=O)N1CC(C)CC(C)C1` (configuration not stated), the “activity change, negative = inhibition” value was 0.91% (inactive).

As for `CC(SCC(=O)Nc1ccc(F)cc1)c1nc2ccccc2c(=O)[nH]1` (configuration not stated), the “activity change, negative = inhibition” value is 19.5% (inactive).

As to `O=C(c1ccco1)N1CCN(C(=O)c2ccc(CS(=O)c3ccc(F)cc3)o2)CC1` (configuration not stated), the “activity change, negative = inhibition” value is -9.83% (inactive).

`Cc1nn2c(COc3ccc(NC(=O)c4ccccc4Cl)cc3)nnc2c2ccccc12`: the “activity change, negative = inhibition” value was 11.3% (inactive).

For the molecule `O=C(O)c1ccc(N/N=C/c2ccc(-c3ccccc3)cc2)cc1`, the “activity change, negative = inhibition” value is -7.88% (inactive).

Turning to `COc1cccc(CN(C(=O)Cc2c[nH]c3ccccc23)C(C(=O)NC2CCCCC2)c2ccc(C)o2)c1` (configuration not stated), the “activity change, negative = inhibition” value is 0.794% (inactive).

Take `CCc1cccc(CC)c1NC(=S)NCC(c1cccnc1)N(C)C` (configuration not stated): the “activity change, negative = inhibition” value was 23.3% (inactive).

Regarding `COc1ccc(-c2ccc(-c3noc(-c4ccccc4OC)n3)c(OC)n2)cc1`, the “activity change, negative = inhibition” value is 32.1% (inactive).

For the molecule `N#Cc1cccc(C(=O)OCC(=O)NCc2ccco2)c1`, the “activity change, negative = inhibition” value was 26.4% (inactive).

Turning to `CCOc1ccc(NC(=O)c2ccc(NC(=O)c3cn4c5c(c(N6CCN(C)CC6)c(F)cc5c3=O)OCC4C)cc2)cc1` (configuration not stated), the “activity change, negative = inhibition” value was 53.8% (inactive).

Take `O=C(c1ccco1)N1CCCC(c2nc3c(nnn3Cc3ccc(F)cc3)c(=O)[nH]2)C1` (configuration not stated): the “activity change, negative = inhibition” value was -15.7% (inactive).

Consider `CCOC(=O)N1CCC(N(CCN(C)C)C(=S)Nc2ccc(Oc3ccccc3)cc2)CC1`, for which the “activity change, negative = inhibition” value was -6.93% (inactive).

Consider `Cc1noc(NS(=O)(=O)c2ccc(NC(=O)c3ccoc3C)cc2)c1C`, for which the “activity change, negative = inhibition” value is 19.6% (inactive).

With `C=CCOc1ccccc1CN1CCC(n2nccc2NC(=O)C2CC2)CC1`, the “activity change, negative = inhibition” value is -53.1% (inactive).

For `O=C(CSc1nccn1Cc1ccccc1)NC1CCCC1`, the “activity change, negative = inhibition” value was 1.77% (inactive).

Turning to `O=C(NNC(=S)Nc1cccc(Cl)c1)c1ccccc1OC(F)F`, the “activity change, negative = inhibition” value was 21.6% (inactive).

For the molecule `COc1ccc(C2CC(=O)Nc3n[nH]c(-c4ccccc4)c32)cc1OC` (configuration not stated), the “activity change, negative = inhibition” value was 23.4% (inactive).

For `CCc1ccc(N2CC(C(=O)N3CCN(c4ccccn4)CC3)CC2=O)cc1` (configuration not stated), the “activity change, negative = inhibition” value was 23.1% (inactive).

In the case of `COc1ccc(-c2nnc(Nc3ccc(CC(N)=O)cc3)c3ccccc23)cc1`, the “activity change, negative = inhibition” value is -7.23% (inactive).

As to `Cc1cc(C)n(CCCNC(=O)COc2ccc([N+](=O)[O-])cc2)n1`, the “activity change, negative = inhibition” value was -36.6% (inactive).

Regarding `CCC(=O)NC(c1ccccc1Cl)c1c(O)ccc2ccccc12` (configuration not stated), the “activity change, negative = inhibition” value was 0.404% (inactive).

On to `COc1ccccc1NS(=O)(=O)c1cc(NC(C)=O)ccc1N1CCCCC1`, for which the “activity change, negative = inhibition” value was 1.54% (inactive).

As for `CCn1c2ccc(C)cc2c2nnc(SCCN3CCOCC3)nc21`, the “activity change, negative = inhibition” value was 5% (inactive).

In the case of `COC(=O)c1ccc(NC(=O)N2CCC(O)(c3cccnc3)CC2)cc1`, the “activity change, negative = inhibition” value is 9.11% (inactive).

`Cc1ccc(/C=C2/C(=N)N3N=C(CC(=O)N4CCCC4)SC3=NC2=O)o1`: the “activity change, negative = inhibition” value was 15.6% (inactive).

`COC(=O)c1c(NC(=O)CCN2CCOCC2)sc2c1CCCC2`: the “activity change, negative = inhibition” value is 1.23% (inactive).

For the molecule `COc1ccc(CCN=C(N)NS(=O)(=O)c2cccs2)cc1`, the “activity change, negative = inhibition” value was -3.98% (inactive).

For `COc1cc(SC)ccc1C(=O)OCC(=O)NC(=O)NC(C)C`, the “activity change, negative = inhibition” value is -25.9% (inactive).

With `COc1cccc(NC(=O)Nc2cnccn2)c1`, the “activity change, negative = inhibition” value was -11.9% (inactive).

For the molecule `O=C(N/C(=C/c1cccc([N+](=O)[O-])c1)C(=O)N1CCOCC1)c1ccc(Br)cc1`, the “activity change, negative = inhibition” value was 14.1% (inactive).

For `Cn1cccc1CNCC(O)c1ccccc1` (configuration not stated), the “activity change, negative = inhibition” value is -0.896% (inactive).

As to `CC(Sc1nnc(-c2ccccc2F)n1C1CC1)C(=O)NCc1ccco1` (configuration not stated), the “activity change, negative = inhibition” value is 20.6% (inactive).

For `CC1CCN(c2ccc(C(=O)NCc3ccco3)cc2[N+](=O)[O-])CC1`, the “activity change, negative = inhibition” value was 24% (inactive).

Consider `N#Cc1cccc(Nc2c3c(nc4ccccc24)CCCC3)c1`, for which the “activity change, negative = inhibition” value was 31% (inactive).

On to `O=S(=O)(c1cc(Cl)cc(Cl)c1O)N1CCC2(CC1)OCCO2`, for which the “activity change, negative = inhibition” value is -7.76% (inactive).

Consider `CS(=O)(=O)c1ccc(Cl)c(NC(=O)COC(=O)CCc2c[nH]c3ccccc23)c1`, for which the “activity change, negative = inhibition” value is -2.31% (inactive).

`CCS(=O)(=O)c1ccc(NC(=O)c2ccccc2Cl)c(O)c1`: the “activity change, negative = inhibition” value was -5.3% (inactive).

For the molecule `Nc1ccn(CC(=O)N2CCN(c3ccccn3)CC2)c(=O)n1`, the “activity change, negative = inhibition” value is 8.72% (inactive).

Turning to `NC(=O)c1ncn([C@@H]2O[C@H](CNCc3cccn3-c3ccncc3)[C@@H](O)[C@H]2O)n1`, the “activity change, negative = inhibition” value was 5.2% (inactive).

On to `O=C(NCc1ccc2c(c1)OCO2)c1c(O)c2cccc3c2n(c1=O)CCC3`, for which the “activity change, negative = inhibition” value was -10.3% (inactive).

As for `Cc1nc(NC(=O)c2ccco2)sc1-c1csc(Nc2ccc(Cl)cc2)n1`, the “activity change, negative = inhibition” value is -28.1% (inactive).

Take `Cc1ccc(SCc2noc(C(=O)NC(C)C)c2C(=O)O)cc1C`: the “activity change, negative = inhibition” value is 22.1% (inactive).

In the case of `CCCCNC(=O)NNC(=O)c1ccc(F)cc1`, the “activity change, negative = inhibition” value is 3.97% (inactive).

As to `O=C(O)C1C(=O)NCC1c1ccccc1` (configuration not stated), the “activity change, negative = inhibition” value is 5.39% (inactive).

With `Cc1ccc(C(=O)N/C(=C\c2cn(S(=O)(=O)N(C)C)c3ccccc23)C(=O)NCCCN2CCOCC2)cc1`, the “activity change, negative = inhibition” value is -3.49% (inactive).

With `COc1ccc(Nc2nc(NCCO)nc(OC)n2)cc1`, the “activity change, negative = inhibition” value was 12.2% (inactive).

With `CCOC(=O)CC(NC(=O)c1cccc2c1C(=O)N(Cc1cccnc1)C2)c1ccc(OCC)c(OC)c1` (configuration not stated), the “activity change, negative = inhibition” value was 22.5% (inactive).

As for `OC1(c2ccccc2Cl)NN=C2CCCCCN21` (configuration not stated), the “activity change, negative = inhibition” value is 2.37% (inactive).

In the case of `Cc1nc2ccccn2c1/C(O)=C1\C(=O)C(=O)N(CCN(C)C)C1c1ccco1` (configuration not stated), the “activity change, negative = inhibition” value was -13.9% (inactive).

Turning to `COc1ccccc1N1C(=NC(=O)CCc2ccccc2)SC2CS(=O)(=O)CC21` (configuration not stated), the “activity change, negative = inhibition” value is 1.05% (inactive).

As for `CCNc1c(NS(=O)(=O)c2ccc(OC)cc2)c(=O)oc2ccccc12`, the “activity change, negative = inhibition” value was 48% (inactive).

For the molecule `COc1ccc(Cc2nnc(NS(=O)(=O)c3ccc(Cl)cc3)s2)cc1OC`, the “activity change, negative = inhibition” value was -17.9% (inactive).
